# A selection: hits, their analogues and other compounds. The true share with any hit is near 7%.
# JMJD2A Tudor = inhibitors of human JMJD2A Tudor domain; AID 504339; AlphaScreen JMJD2A-Tudor / H3K4me3 peptide binding; Potency, µM (top dose mostly 114 µM), inactives show at the top dose activity change, negative = inhibition, most hits filed as inhibitors; 390,000 compounds, 4.4% hits; O75164; note: potency is the fitted concentration of half-maximal effect; % is set by controls: 0 for no effect and ±100 for the full control effect; nearly all actives have a fitted effect of over 50% in size
# Target sequence (O75164 whole entry, looked up, the tested form may be a part): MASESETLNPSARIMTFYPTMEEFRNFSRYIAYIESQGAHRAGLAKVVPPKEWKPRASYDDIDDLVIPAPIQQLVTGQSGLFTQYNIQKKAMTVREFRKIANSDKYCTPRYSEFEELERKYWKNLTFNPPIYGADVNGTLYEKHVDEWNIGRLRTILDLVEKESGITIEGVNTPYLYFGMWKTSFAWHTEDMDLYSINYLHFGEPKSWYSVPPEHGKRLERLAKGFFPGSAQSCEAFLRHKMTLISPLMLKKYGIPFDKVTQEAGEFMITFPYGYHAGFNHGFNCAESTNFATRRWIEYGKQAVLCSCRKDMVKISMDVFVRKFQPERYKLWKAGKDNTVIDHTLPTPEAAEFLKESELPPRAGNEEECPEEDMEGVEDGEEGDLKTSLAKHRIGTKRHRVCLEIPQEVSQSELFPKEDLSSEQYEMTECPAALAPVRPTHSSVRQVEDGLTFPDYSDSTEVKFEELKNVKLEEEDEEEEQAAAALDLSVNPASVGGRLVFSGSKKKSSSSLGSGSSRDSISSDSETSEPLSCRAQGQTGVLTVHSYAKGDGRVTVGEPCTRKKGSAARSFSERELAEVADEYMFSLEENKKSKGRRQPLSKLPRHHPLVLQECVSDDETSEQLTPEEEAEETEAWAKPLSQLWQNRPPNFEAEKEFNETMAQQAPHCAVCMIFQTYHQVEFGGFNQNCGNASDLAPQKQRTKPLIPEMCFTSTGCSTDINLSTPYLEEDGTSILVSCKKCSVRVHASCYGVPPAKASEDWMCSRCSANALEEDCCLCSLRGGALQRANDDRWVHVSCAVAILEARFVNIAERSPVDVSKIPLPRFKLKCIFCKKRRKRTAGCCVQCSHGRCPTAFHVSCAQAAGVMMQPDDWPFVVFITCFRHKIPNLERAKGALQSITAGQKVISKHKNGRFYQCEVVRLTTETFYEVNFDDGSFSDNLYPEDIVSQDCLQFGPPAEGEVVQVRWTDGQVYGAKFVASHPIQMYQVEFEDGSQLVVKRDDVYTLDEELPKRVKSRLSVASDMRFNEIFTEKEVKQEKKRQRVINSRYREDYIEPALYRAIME
# KAT2A inh = GCN5L2 (KAT2A) acetyltransferase inhibition; GCN5L2 HAT assay, ThioGlo1 CoA-SH fluorescence; Potency, µM (highest dose often 58.9 µM), for the others: at the highest dose activity change, negative = inhibition, actives largely listed as inhibitors; 390,000 compounds, 0.21% hits; note: potency is the fitted concentration of half-maximal effect; % is set by controls: 0 for no effect and ±100 for the full control effect
#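 ThioGlo1-coupled HAT assay: 20nM GCN5L2, 70uM acetyl-CoA, 75uM H3(1-25) peptide, pH 7.5. Fluorescence read at 340/540nm at start and after 20 min at room temperature.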
# BAZ2B inh = inhibitors of human BAZ2B bromodomain; Q9UIF8; Potency, µM (titrated, usually from 114 µM), for the others: at the highest dose activity change, negative = inhibition, hits mostly inhibitors; 360,000 compounds, 4.4% hits; AlphaScreen BAZ2B-H3K14Ac peptide displacement; note: potency is the fitted concentration of half-maximal effect; % is set by controls: 0 for no effect and ±100 for the full control effect; nearly all actives have a fitted effect of over 60% in size
#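 BAZ2B 50 nM plus b-H3(5-23)K14Ac 50 nM, PBS pH 7.4/0.01% Tween-20, 30 min RT; compound added (max 110 uM), 30 min RT; streptavidin donor/Ni-chelate acceptor beads 10 ug/mL final, 20 min dark; AlphaScreen read.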
# HP1b binding inh = HP1-beta chromodomain-methylated histone interaction inhibition; 390,000 compounds, 0.56% hits; Potency, µM (top dose mostly 114 µM), for inactives: at the highest dose activity change, negative = inhibition, most hits filed as inhibitors; AID 540317; P83916; AlphaScreen HP1-beta / biotin-H3K9me3 peptide binding; note: potency is the fitted concentration of half-maximal effect; nearly all actives have a fitted effect of over 70% in size
#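 Compound inhibition of the preformed complex between 50 nM HP1-beta and 50 nM biotinylated H3K9me3 peptide was read by AlphaScreen. Buffer was PBS pH 7.4 with 0.01% Tween-20. Incubations ran 30 min at room temperature, with 10 ug/mL donor/acceptor beads.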
# PI5P4Ka inh = inhibitors of human PI5P4K alpha; 330,000 compounds, 1.2% hits; P48426; AID 652105; max response, %; PI5P4Kalpha enzyme, ADP-Glo luminescence, 60 min; hits give low values; active = max response of -50% or lower; inconclusive = between -30% and -50%; inactive = -30% or higher; note: value at the top dose of about 77 µM; % is set by controls: 0 for no effect and ±100 for the full control effect
#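 Controls without substrate or without enzyme flank wells where PI5P4Kalpha converts substrate using 5 microM ATP (final). Incubation lasts 60 minutes at room temperature; ADP formed is read by ADP-Glo luminescence.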
# PLK1 PBD inh = blocks phosphopeptide binding to human PLK1 polo-box domain; 360,000 compounds, 2.8% hits; AID 720504; P53350; Plk1 PBD binding of FITC phosphopeptide, fluorescence polarization; Potency, µM, without a hit: max response, negative = inhibition, most hits filed as inhibitors; note: potency is the fitted concentration of half-maximal effect; series mostly up to about 57 µM; % is set by controls: 0 for no effect and ±100 for the full control effect; nearly all actives have a fitted effect of over 65% in size
# Active calls of the source: *; ? = inconclusive; / = no result shown; [ ] = remark or other dose. Unless noted, calls come from the whole dose curve; as a rule, active = well fitted curve in the direction sought with a large enough effect; inconclusive = small, poorly fitted or top-dose-only effect, or another doubt; inactive = no such curve, though single readings can be large; an effect the other way counts as inactive or inconclusive.
SMILES,JMJD2A Tudor,KAT2A inh,BAZ2B inh,HP1b binding inh,PI5P4Ka inh,PLK1 PBD inh
CCCCCC(O)CCc1n[nH]c(=S)n1-c1ccccc1 (stereo not drawn),20µM*,-21.0%,5.4%[57.1 µM],13.2%,-11.9,-1.7%
O=S(=O)(c1cccc(-c2n[nH]c(=S)n2C2CCCC2)c1)N1CCOCC1,3.98µM*,-2.0%,/,12.3%,-8.9,-8.4%
CCCCOc1ccc(S(=O)(=O)Nc2ccc(-c3ccc(N4CCC(C)CC4)nn3)cc2)cc1,-22.0%,-2.0%,-12.9%,7.0%[57 µM],/,/
CC(C)(C)c1ccc(-c2n[nH]c(=S)n2/N=C/c2ccncc2)cc1,?,-3.3%,-9.3%,6.8%,0.8,-8.8%
CC(=NCCCn1ccnc1)C1=C(O)c2ccccc2C1=O,-32.7%,?,44.7µM*,22.4%,/,-3.8%
Cc1ccc(CSCc2ccc(C(=O)NCCc3ccc(Cl)cc3)o2)cc1,-11.0%,-0.7%,15.1%,26.0%,/,/
CC(=O)c1cccc(Nc2nc(-c3sc(N)nc3C)cs2)c1,?,?,35.5µM*,?,?,21.2µM*
CN(Cc1ccccc1F)Cc1cc(=O)oc2cc(O)c(Cl)cc12,-2.1%,-8.0%,3.6%,-8.3%,-63.4*,-20.5%
O=C(NNC(=O)c1ccccc1[N+](=O)[O-])c1ccccc1[N+](=O)[O-],-18.6%,-14.2%,-0.2%,-2.1%,-10.0,26.7µM*
S=C1NCCOCCOCCOCCOCCN1,-1.9%,0.4%,0.5%,28.7%,/,-4.8%
O=C1SC(SC(=Nc2ccccc2)Nc2ccccc2)C(=O)N1c1ccccc1 (stereo not drawn),?,0.1%,?,?,1.5,6.7µM*
Cc1ccc(C)c(S(=O)(=O)N2CCCC2CNC(=O)C(=O)NCCN2CCOCC2)c1 (stereo not drawn),-4.8%,-5.4%,7.6%,14.5%,-3.4,-0.9%
CC1CCCN(C(=O)CCCn2c(=S)[nH]c3ccccc3c2=O)C1 (stereo not drawn),-14.9%,0.0%,2.9%,29.6%,/,-11.8%
O=C(O)c1cc([N+](=O)[O-])ccc1NCc1ccccn1,79.4µM*,-0.8%,79.4µM*,27.3%,-14.0,-2.7%
O=c1c(Br)ccc(Br)cc1Br,-27.1%,/,/,-8.7%,-6.1,0.532µM*
COc1cc2c3nc4n(c(=O)c3n(CC(=O)N3CCCC3)c2cc1OC)CCS4,-6.4%,/,/,8.6%,2.6,-13.1%
CN1Cc2c(N3CCOCC3)nc(SCCC#N)c(C#N)c2CC1(C)C,-17.6%,-3.8%,-3.5%,5.1%,-0.6,-9.7%
Clc1ccc(-c2cn3cc(Cl)ccc3n2)cc1,-7.7%,14.7%,-0.7%,27.6%,-0.8,-8.6%
CCOc1ccc(CCNC(=O)CCCn2c(=O)c3cccn3c3cccnc32)cc1,-12.1%,-6.2%,-10.4%,30.7%,/,/
CC(=O)c1nc2ccccc2n1S(=O)(=O)c1ccc(Cl)cc1,-24.4%,-9.9%,56.2µM*,28.2%,/,2.8%
CC(=O)Nc1cccc(NC(=O)CSc2ncc(-c3ccc(Cl)cc3)n2Cc2ccco2)c1,?,-6.5%,12.6µM*,?,-25.5,7.52µM*
O=C(NCCCn1ccnc1)c1cn(-c2ccccc2)nc1-c1ccc(F)cc1,?,-2.7%,-1.5%,-9.4%,/,-12.0%
C=C(C)C(=O)Nc1cccc(C2=NOC3(C2)C[C@@H](C(N)=O)N(C(=O)c2cc([N+](=O)[O-])cc([N+](=O)[O-])c2)C3)c1 (stereo partly drawn),28.2µM*,0.2%,28.2µM*,20µM*,-15.3,?
CN(O)/C=C1\C(=O)Nc2ccccc21,-28.3%,0.4%,-6.3%,-8.9%,6.6,-13.0%
C=CCn1c(Cc2csc(N)n2)nnc1SCC(=O)OCC,44.7µM*,2.4%,28.2µM*,17.2%,/,-3.9%
SMILES,JMJD2A Tudor,KAT2A inh,BAZ2B inh,HP1b binding inh,PI5P4Ka inh,PLK1 PBD inh
CSc1ccc(C(=O)N2CCC(CCC(=O)NCc3ccc(F)cc3)CC2)cc1,-1.4%,1.4%,0.6%,37.8%,-4.3,-6.1%
CNS(=O)(=O)c1cccc(C(=O)OCc2cc(=O)n3cc(Br)ccc3n2)c1,-22.8%,-4.4%,-25.4%,5.9%,-18.6,-17.1%
COc1ccc(CNC(=O)C(C)n2nc(C)c3c(C)n(-c4ccc(C)cc4)nc3c2=O)cc1 (stereo not drawn),?,-20.7%,-19.8%,-5.2%,-19.8,21.2µM*
S=C(/N=c1/sccn1Cc1ccccc1)NC1CC1,-31.8%,-4.5%,56.2µM*,1.6%,-4.7,-16.9%
COc1ccc(-c2nc(CSc3nnc(C)n4c3cc3oc(C)cc34)c(C)o2)cc1OC,-9.9%,2.0%,-16.4%,39.8%,/,/
CCOc1ccc(NC(=O)c2sccc2-n2cccc2)cc1,-29.7%,-6.4%,-18.3%,6.7%,-1.4,-2.3%
CCCCNS(=O)(=O)CCNCc1ccc(OC)cc1,-26.7%,-3.9%,/,35.1%,1.7,-3.8%
O=C(CSc1ccc(Br)cc1)Nc1cccc(S(=O)(=O)N2CCOCC2)c1,20.7%,-6.6%,13.3%,55.9%,-5.7,5.97µM*
Cc1cc(C)c(C)c(S(=O)(=O)N[C@@H](C)C(=O)OCC(=O)NC2CCCC(C)C2C)c1C (stereo partly drawn),-15.8%,-3.1%,/,14.8%,0.7,-3.4%
Cc1c(CCC(=O)O)c(=O)oc2cc(O)ccc12,-11.5%,28.2µM*,-6.4%,26.6%,-1.0,-5.8%
NS(=O)(=O)c1ccc(-c2ccc(/C=C3\SC(=S)N(C4CCS(=O)(=O)C4)C3=O)o2)cc1 (stereo not drawn),-20.0%,-17.8%,-27.7%,11.6%,-9.5,4.6%
CN1CCN(NS(=O)(=O)c2cccs2)CC1,-6.1%,1.7%,6.1%,35.7%,-6.6,9.47µM*
CC(=Nc1ccccc1)C1=C(O)CC(C)(C)CC1=O,-7.9%,-3.0%,-5.6%,23.6%,-2.1,-3.8%
COc1ccc(-c2cnc3nc(/N=C/N(C)C)nn3c2/N=C/N(C)C)cc1,-20.3%[11.4 µM],-8.3%,-2.4%,-13.8%,-9.6,23.8µM*
S=c1[nH]nc(-c2ccc(Cl)cc2)n1/N=C/C=C/c1ccco1,56.2µM*,-24.6%,?,?,?,26.7µM*
Cc1ccc2c(c1)c1c(c(=O)n(Cc3ccccc3)c(=O)n1Cc1cccc(F)c1)n2C,5.9%,-6.0%,0.7%,24.8%,/,/
C[N+](C)(C)C/C=C1/COCO1,?,2.0%,-2.4%,-3.2%,?,3.36µM*
CCN(CC)CCn1c(-c2ccccc2)csc1=Nc1ccccc1,17.8µM*,-0.9%,50.1µM*,?,/,/
CN(C(=O)c1ccco1)c1nc(-c2ccccc2)cs1,-7.9%,-6.4%,-33.0%,117.7%,1.2,0.3%
COC(=O)c1sc(-c2ccc(Cl)cc2)cc1NC(=O)CSCC(=O)O,-14.0%,-6.1%,-19.3%,25.1%,-53.3*,-19.3%
Cc1nn(-c2ccccc2)c2c1C(c1ccc([N+](=O)[O-])cc1)N1C(=N2)C(=O)Nc2ccccc21 (stereo not drawn),-32.1%,4.4%,?,-8.5%,-9.0,-17.2%
